Source: PubChem (The Scripps Research Institute Molecular Screening Center)
Shown are actives, neighbours in structure and some others; about 1.8% of the full set was active somewhere.
GSTO1 inh: GSTO1 inhibition, counter-screen for RBBP9 inhibitors. P78417. inhibition, % at 5.96 µM. actives 1.1% (n = 300,000). recombinant GSTO1, activity-based probe fluorescence polarization;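 active = inhibition above the campaign mean inhibition plus 3 SD, cut at about 35% in these data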;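 also: 0% = GSTO1-1 with DMSO and 100% = wells lacking GSTO1-1 enzyme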
LYPLA2 inh: blocks human lysophospholipase 2, a PME1 counter-screen; recombinant LYPLA2, FP-Rh probe fluorescence polarization; inhibition, % at 5.9 µM; actives 0.38% (n = 320,000);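 active = inhibition above the screen-wide mean plus 3 SD, limit set per campaign, cut at about 26% in these data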;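 also: 0% = LYPLA2 with DMSO and 100% = wells lacking LYPLA2 enzyme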
Target sequence (O95372 whole entry, looked up): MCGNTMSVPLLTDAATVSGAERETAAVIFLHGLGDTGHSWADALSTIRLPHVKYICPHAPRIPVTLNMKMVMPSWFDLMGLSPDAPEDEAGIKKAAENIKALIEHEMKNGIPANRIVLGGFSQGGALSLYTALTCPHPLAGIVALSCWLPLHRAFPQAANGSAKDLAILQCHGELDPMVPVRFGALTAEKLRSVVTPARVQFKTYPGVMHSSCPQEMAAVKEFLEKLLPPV
Fam108B inh: blocks mouse Fam108B hydrolase in RBBP9 counter-screen. actives 0.33% (n = 300,000). inhibition, % at 9.51 µM. recombinant Fam108B, FP-Rh probe fluorescence polarization;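 active = inhibition above the screen mean inhibition plus 3 SD, computed separately per campaign, cut at about 18% in these data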;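 also: inhibitors lower polarization as less probe binds the enzyme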
PME-1 primary: blocks human protein phosphatase methylesterase 1 | Q9Y570 | recombinant PME-1, FP-Rh probe fluorescence polarization | inhibition, % at 5.9 µM | actives 0.53% (n = 320,000);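 active = inhibition above the campaign mean of all compounds plus 3 SD, cut at about 26% in these data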;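 also: competitive labeling of PME-1 active site by serine hydrolase directed probe; 0% = PME-1 with DMSO and 100% = wells lacking PME-1 enzyme; inhibitors block probe labeling so polarization falls and inhibition rises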
Target sequence (Q9Y570 whole entry, looked up): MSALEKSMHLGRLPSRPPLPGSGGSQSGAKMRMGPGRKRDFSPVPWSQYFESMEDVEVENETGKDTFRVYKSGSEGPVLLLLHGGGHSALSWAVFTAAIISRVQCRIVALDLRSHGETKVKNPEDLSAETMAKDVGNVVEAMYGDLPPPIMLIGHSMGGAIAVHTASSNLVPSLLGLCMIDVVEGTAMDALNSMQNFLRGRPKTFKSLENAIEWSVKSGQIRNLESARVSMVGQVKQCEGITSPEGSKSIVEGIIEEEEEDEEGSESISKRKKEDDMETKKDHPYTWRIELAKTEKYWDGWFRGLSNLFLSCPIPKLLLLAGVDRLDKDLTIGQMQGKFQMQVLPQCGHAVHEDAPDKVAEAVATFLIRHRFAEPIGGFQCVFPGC
PAD4 FP inh: blocks human protein arginine deiminase 4. Q9UM07. recombinant PAD4, RCA probe fluorescence polarization. inhibition, % at 6.36 µM. actives 0.41% (n = 330,000). AID 485272;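 active = percent inhibition above a cutoff equal to the mean of all tested compounds plus 3 SD, cut at about 15% in these data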;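 also: 0% = PAD4 with RCA probe and DMSO and 100% = probe without PAD4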
LYPLA1 counter: blocks human lysophospholipase 1, a PME1 counter-screen | recombinant LYPLA1, FP-Rh probe fluorescence polarization | inhibition, % at 5.9 µM | actives 0.16% (n = 320,000) | AID 2174;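 active = inhibition above the mean of all tested compounds plus 3 SD, set per campaign, cut at about 14% in these data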;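 also: inhibitors block serine hydrolase probe labeling of LYPLA1 so polarization falls; 0% = enzyme with DMSO and 100% = wells lacking LYPLA1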
Fam108b inh conf: confirmation of mouse Fam108b serine hydrolase inhibitors; actives 44% (n = 930); inhibition, % at 9.51 µM; recombinant Fam108b, FP-Rh probe fluorescence polarization; shares compounds with Fam108B inh;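 active = inhibition above a limit from the primary screen, the mean over all compounds plus 3 SD, cut at about 19% in these data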;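 also: 0% = median of active Fam108b wells and 100% = catalytically dead S170A mutant; inhibitors free the probe so polarization falls as inhibition rises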
Fam108b inh: inhibits mouse Fam108b in gel-based ABPP; inhibition, % at 20 µM; shares compounds with Fam108B inh; recombinant Fam108b, fluorophosphonate probe; AID 588649; actives 44% (n = 260); in the data active = inhibition above about 40%
* marks the source's active call; other numbers are inactive results; / = not tested or not shown.

SMILES	GSTO1 inh	LYPLA2 inh	Fam108B inh	PME-1 primary	PAD4 FP inh	LYPLA1 counter	Fam108b inh conf	others
COc1ccc2nc(C)cc(N/N=C/c3cccc(OC)c3O)c2c1	11	-12	19*	14	-3	0	-1
COc1ccccc1/C=C/C=N\N1CCN(Cc2ccccc2Cl)CC1	-1	10	4	5	-2	3	/
CCc1cccc2cc3c(N)c(C(=O)Nc4ccc(S(=O)(=O)N5CCCC5)cc4)sc3nc12	4	14	54*	38*	3	-8	-17
COc1ccc(NS(=O)(=O)c2cc(NC(=O)c3cc(F)c(F)cc3Cl)ccc2N2CCOCC2)cc1	/	/	/	/	6	/	/
COc1cc(/C=N/Nc2ccccc2)ccc1O	23	0	3	2	0	1	/
CCOC(=O)N1CCN(C(=O)c2ccc(CS(=O)c3ccccc3)o2)CC1 (stereo not given)	-3	11	4	-4	-1	4	/
Cc1ccc2nc(-c3cccc(N)c3)[nH]c2c1	2	8	3	1	1	1	/
O=C(CCCSc1ccccc1)Nc1nc(-c2ccco2)c(-c2ccco2)s1	-9	7	47*	33*	-17	-10	32*	Fam108b inh=75*
COc1cc2c(cc1OC)[C@@H](NC(=O)CCc1ccccc1)[C@H](O)C2	/	/	/	/	2	/	/
Cn1c(=O)c(C#N)c(-c2ccc(F)cc2)c2cc(C(=O)c3cc(Cl)cc(Cl)c3O)cnc21	23	3	22*	63*	4	1	22*
O=[N+]([O-])c1cccc(-c2csc(NN=Cc3cccc(O)c3)n2)c1	/	/	/	/	/	/	/	Fam108b inh=0
COc1ccc(NS(=O)(=O)c2ccc(C)c(NC(=O)c3ccc(C)c(S(=O)(=O)N4CCOCC4)c3)c2)cc1	-1	-3	-7	3	3	-4	/
O=C(O)c1ccc(N/N=C/c2ccc(-c3cc(Cl)ccc3Cl)o2)cc1	28	7	22*	13	-7	3	4
Brc1csc(/C=N/Nc2nc3ccccc3s2)c1	-19	20	32*	31*	-3	-10	37*
CN(C)Cc1c(O)ccc2c3c(c(=O)oc12)CCCCC3	3	-2	3	0	2	-3	/
Cc1ccc(C(C(=O)NC(C)(C)C)N(CCCN2CCOCC2)C(=O)c2ccc(-c3ccccc3)[nH]2)o1 (stereo not given)	1	-5	-5	-7	-1	-6	/
Cc1ccc(-c2nc(Nc3ccc(O)cc3)c3ccccc3n2)cc1	-11	9	35*	41*	-7	-6	3
CN(C)S(=O)(=O)c1cccc(NC(=O)COC(=O)c2cc(-c3cccc(Br)c3)nc3ccccc23)c1	-36	-21	31*	5	-1	-15	60*	Fam108b inh=90*
O=C(Nc1ccc(Oc2ccc(NC(=O)Nc3ccccc3Cl)cc2)cc1)Nc1ccccc1Cl	0	-5	58*	-7	-4	-1	59*	Fam108b inh=0
O=C(NCCc1ccc(Cl)cc1)C1CCCN1C(=O)Nc1ccccc1 (stereo not given)	3	3	31*	4	0	0	3
N=C1/C(=C/c2cccn2CCOc2ccccc2)C(=O)N=C2SC=C(c3ccccc3)N12	-54	-30	19*	-13	-2	-26	2
O=C(Nc1nnc(SCc2cccnc2)s1)C1CC(=O)N(c2ccccc2)C1 (stereo not given)	1	12	3	3	-4	-3	/
COc1cc2nc(Nc3ccc(C)c(Cl)c3)nc(N)c2cc1OC	-16	4	23*	35*	-2	6	16
Clc1ccc2[nH]c3c(c2c1)CCc1cn[nH]c1-3	4	12	22*	40*	-2	-6	12
CN(CC(=O)Nc1ccc(Cl)c(Cl)c1)C(=O)CNC(=O)Cc1ccccc1	/	-1	/	-6	-1	1	/
SMILES	GSTO1 inh	LYPLA2 inh	Fam108B inh	PME-1 primary	PAD4 FP inh	LYPLA1 counter	Fam108b inh conf	others
Cc1ccc(C(C)C)c(OCc2ccc(C(=O)N/N=C/c3cccc(O)c3O)cc2)c1	-32	2	28*	49*	-4	-23	10
CC(C)(C)c1cc(C(=O)NNC(=O)c2ccc(Cl)cc2)no1	-1	7	2	-4	2	2	/
O=C(NCc1ccco1)c1ccc2c(c1)C(=O)N(Cc1ccccc1)C2=O	-3	4	6	7	4	0	/
Cc1[nH]c2ccccc2c1/C=N/NC(=O)c1cccc(S(=O)(=O)Nc2cccc(C(F)(F)F)c2)c1	-31	-17	40*	21	1	-10	32*
O=C(COc1ccc2ccc(=O)oc2c1)NCCCN1CCCC1=O	4	1	-3	-4	7	5	/
COc1cc(Cl)c(CN2CCCC(CO)(Cc3cccc(Cl)c3)C2)cc1OC (stereo not given)	-3	1	-2	0	3	-1	/
C=CCn1c(SCC(=O)OCC)nc2cc(C(=O)NCc3ccco3)ccc2c1=O	5	-13	-1	2	1	-8	/
CCCc1cc(SCC(=O)Nc2c(C)n(C)n(-c3ccccc3)c2=O)n2c(nc3ccccc32)c1C#N	-46	0	24*	-8	-3	-3	23*
O=C(c1ccc(N2CCN(C(=O)c3ccccc3Br)CC2)cc1)c1cccc(F)c1	1	0	-7	1	-2	-1	/
c1ccc2c(c1)nc(Nc1ccc3c(c1)OCO3)c1nnnn12	-13	-3	23*	16	-2	-6	7
Cc1ccc(C(=O)O)cc1NC(=S)NC(=O)c1ccc(-c2ccc(Cl)cc2)o1	-5	6	-13	0	1	2	/
COc1cc(OC)c(NC(=O)Nc2ccc(OC)c(OC)c2)cc1Cl	3	0	-6	-6	0	-2	/
CCCOc1ccc(C2C3=C(Nc4nc(N)[nH]c(=O)c42)c2ccccc2C3=O)cc1 (stereo not given)	2	-6	23*	13	-4	-14	19*
COc1ccc2c3c(cccc13)C(=O)N(O)C2=O	-4	4	1	-1	4	3	/
CCN(CC)c1ccc(/C=N/NC(=O)c2cccc(S(=O)(=O)Nc3ccccc3OC)c2)c(O)c1	-54	4	58*	45*	1	-7	7
Cc1ccc(-n2c(SCC(=O)Nc3cccc(S(=O)(=O)NC4=NCCCCC4)c3)nc3ccccc3c2=O)cc1C	-27	-28	-17	-21	-8	-14	/
Clc1ccc2c(c1)-c1[nH]ncc1CS2	-8	-12	-10	-6	0	-9	/
CCc1ccc(NS(=O)(=O)c2ccc(OC)c(C)c2)cc1	10	-2	1	14	-1	0	/
